From PubChem
FXIa mix inh – inhibitors of human coagulation factor XIa, pooled mixtures; P03951; purified FXIa, fluorogenic substrate; inhibition, % at 5 µM; 62,000 compounds, 0.19% hits;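 further: each value is inhibition by a whole ten-compound pool holding the compound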
FXIIa mix inh – blocks human factor XIIa in pooled compound mixtures. 62,000 compounds, 0.2% hits. P00748. purified FXIIa, fluorogenic substrate. inhibition, % at 5 µM
Target sequence (P00748 20-372 limits assumed): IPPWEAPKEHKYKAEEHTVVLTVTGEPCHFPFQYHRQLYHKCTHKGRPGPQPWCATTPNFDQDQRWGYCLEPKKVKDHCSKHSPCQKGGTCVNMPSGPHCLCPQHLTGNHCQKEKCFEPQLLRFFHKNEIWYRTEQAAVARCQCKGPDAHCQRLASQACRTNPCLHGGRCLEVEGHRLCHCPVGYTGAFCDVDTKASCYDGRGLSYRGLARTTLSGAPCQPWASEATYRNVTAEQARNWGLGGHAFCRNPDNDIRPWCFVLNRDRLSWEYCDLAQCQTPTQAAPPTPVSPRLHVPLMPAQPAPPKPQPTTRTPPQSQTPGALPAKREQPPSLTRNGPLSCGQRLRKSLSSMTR
Target sequence (P00748 373-615 limits assumed): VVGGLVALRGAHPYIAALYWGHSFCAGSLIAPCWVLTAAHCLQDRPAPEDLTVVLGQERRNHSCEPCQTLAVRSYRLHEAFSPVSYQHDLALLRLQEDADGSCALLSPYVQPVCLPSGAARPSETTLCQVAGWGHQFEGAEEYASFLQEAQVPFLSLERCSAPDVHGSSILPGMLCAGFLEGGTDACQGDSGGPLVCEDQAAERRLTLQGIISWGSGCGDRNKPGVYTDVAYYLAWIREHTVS
HePTP inhibitor – blocks human HePTP tyrosine phosphatase | P35236 | recombinant HePTP phosphatase activity, OD absorbance | inhibition, % at 20 µM | 110,000 compounds, 0.64% hits; in the data active means inhibition above about 50%
TNAP act mid DEA – activates human TNAP at intermediate phosphate acceptor concentration. P05186. purified TNAP, CDP-star luminescence, 100 mM DEA, 30 min; active compounds read high; scale: 0 levamisole-inhibited, 1 vehicle-only enzyme. activation factor at 20 µM. 64,000 tested, under 10 active. AID 813;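 active means activation factor of at least 2 at 20 µM, relative to controls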
D1 mod – allosteric modulators of human D1 dopamine receptor; P21728; HEK293 D1, CRE-luciferase, dopamine EC30 potentiation; actives deviate in either direction; B-score at 10 µM; 58,000 compounds, 5.9% hits; AID 641;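 active means luminescence count or its row- and column-corrected plate score outside the 99.7% band of the plate's sample wells, on either side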
Calb biofilm kill – kills Candida albicans biofilms | AID 834 | 85,000 compounds, 0.14% hits | inhibition, % at 6 µM | C. albicans biofilm + clotrimazole, Alamar Blue;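 active means inhibition above 20%; inactive means inhibition below 20%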;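 further: preformed 24 hr biofilms exposed to compound for 48 hr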
D1 PAM confirm – D1 receptor (human) allosteric modulation, confirmed; shares compounds with D1 mod; HEK293 D1 CRE-luciferase, dopamine EC30 potentiation; active compounds read high; luminescence at 10 µM; 2,200 compounds, 88% hits; AID 642;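 active means luminescence in either of two replicates above the same-plate mean plus 3 SD of the low-dose dopamine control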
D1 ag no DA – D1 (human) signaling in absence of dopamine; shares compounds with D1 mod; HEK293 D1 CRE-luciferase, luminescence, no dopamine; active compounds read high; luminescence at 10 µM; 1,900 compounds, 0.8% hits; AID 646; in the data active means luminescence above about 3900
Isoprot counter – alters isoproterenol CRE-luciferase response in HEK293 cells; shares compounds with D1 mod; AID 647; luminescence at 10 µM; 2,200 compounds, 63% hits; HEK293 D1 CRE-luciferase, isoproterenol EC30 counter-screen; active compounds read high;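 active means luminescence in either replicate above plate mean of wells with a partly effective reference agonist dose plus 3 SD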;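 further: isoproterenol raises cAMP through native beta-adrenoceptor Gs so signal bypasses D1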
A number is an active result. Many of the other results were omitted from the sample, so hits are more common in it than they were. Unless noted, no stated cut-off is given here; in the data, active means inhibition above about 20% (passing the limit was not always enough); inactive means the rest.

CCOC(=O)c1[nH]c(COC(=O)C2CC(=O)N(Cc3ccccc3)C2)c(C(=O)OCC)c1C (stereo unspecified) was read as FXIa mix inh inactive, FXIIa mix inh inactive, HePTP inhibitor inactive, TNAP act mid DEA inactive, D1 mod 2.92, Calb biofilm kill inactive, D1 PAM confirm inactive, D1 ag no DA inactive and Isoprot counter inactive.
`CC12CC(c3ccccc3O1)C(C(=O)N1CCOCC1)C(=O)N2` (stereo unspecified) gave FXIa mix inh inactive, FXIIa mix inh inactive, HePTP inhibitor inactive, TNAP act mid DEA inactive, D1 mod 3.3, Calb biofilm kill inactive, D1 PAM confirm inactive, D1 ag no DA inactive and Isoprot counter inactive.
Screening CCN(C#N)c1nc(NC(C)C)nc(NC(C)C)n1 returned FXIa mix inh inactive, FXIIa mix inh inactive, HePTP inhibitor inactive, TNAP act mid DEA inactive, D1 mod 9.69, Calb biofilm kill inactive, D1 PAM confirm 22184, D1 ag no DA inactive and Isoprot counter 6052.
`Cn1cccc1C1NC(=O)c2c(sc3c2CCC(C(C)(C)C)C3)N1` (stereo unspecified) gave FXIa mix inh inactive, FXIIa mix inh inactive, HePTP inhibitor inactive, TNAP act mid DEA inactive, D1 mod 3, Calb biofilm kill inactive, D1 PAM confirm 7568, D1 ag no DA inactive and Isoprot counter inactive.
For c1ccc(-c2csc3ncn4cnnc4c23)cc1 the results were FXIa mix inh inactive, FXIIa mix inh inactive, HePTP inhibitor inactive, TNAP act mid DEA inactive, D1 mod 18, Calb biofilm kill inactive, D1 PAM confirm 18512, D1 ag no DA inactive and Isoprot counter 4824.
Screening O=C(COc1ccccc1[N+](=O)[O-])Nc1ccc(-c2nc3ccccc3o2)cc1 returned HePTP inhibitor inactive.
CCOc1ccc(-c2noc(CCC(N)=O)n2)cc1OCC was read as FXIa mix inh inactive, FXIIa mix inh inactive, HePTP inhibitor inactive, TNAP act mid DEA inactive, D1 mod 11, Calb biofilm kill inactive, D1 PAM confirm 16532, D1 ag no DA inactive and Isoprot counter 3756.
`O=C(CSc1nc2ccc(N3C(=O)c4ccccc4C3=O)cc2s1)c1ccc(Cl)cc1` gave HePTP inhibitor inactive.
For CC1=NN(C(=O)C(C)C)C(C)(NNC(=O)C(C)C)C1 (stereo unspecified) the results were HePTP inhibitor inactive.
`O=C(COc1ccccc1Cl)NNC(=O)c1cccnc1` gave HePTP inhibitor inactive.
`O=C(Nc1cc(Cl)cc(Cl)c1)c1ccc2c(c1)OCO2` gave HePTP inhibitor inactive.
CCCCCSc1nc2c(cnn2-c2ccccc2)c(=O)[nH]1 was read as FXIa mix inh inactive, FXIIa mix inh inactive, HePTP inhibitor inactive, TNAP act mid DEA inactive, D1 mod 2.95, Calb biofilm kill inactive, D1 PAM confirm 13144, D1 ag no DA inactive and Isoprot counter inactive.
`N#CCSc1nc(N)c(C#N)c(C2CCCCC2)c1C#N` gave FXIa mix inh inactive, FXIIa mix inh inactive, HePTP inhibitor inactive, TNAP act mid DEA inactive, D1 mod 8.99, Calb biofilm kill inactive, D1 PAM confirm 13172 and Isoprot counter 5892.
`Cc1cc(C)n(-c2nc3c(c(=O)[nH]c(=O)n3C)n2CCc2ccccc2)n1` gave FXIa mix inh inactive, FXIIa mix inh inactive, HePTP inhibitor inactive, TNAP act mid DEA inactive, D1 mod inactive and Calb biofilm kill inactive.
For Cc1cc(C)n(-c2nc3c(c(=O)[nH]c(=O)n3C)n2C)n1 the results were FXIa mix inh inactive, FXIIa mix inh inactive, HePTP inhibitor inactive, TNAP act mid DEA inactive, D1 mod 1.8, Calb biofilm kill inactive, D1 PAM confirm inactive, D1 ag no DA inactive and Isoprot counter inactive.
For Cc1ccc(Oc2ccccc2)c(NC=O)c1 the results were FXIa mix inh inactive, FXIIa mix inh inactive, HePTP inhibitor inactive, TNAP act mid DEA inactive, D1 mod 4.95, D1 PAM confirm 12104, D1 ag no DA inactive and Isoprot counter inactive.
Screening O=C(O)/C=C/c1ccc(-c2ccc(Cl)c(Cl)c2)o1 returned HePTP inhibitor inactive.
`Cc1cc(C)nc(SC2=CS(=O)(=O)c3ccccc32)n1` gave FXIa mix inh inactive, FXIIa mix inh inactive, HePTP inhibitor inactive, TNAP act mid DEA inactive, D1 mod inactive and Calb biofilm kill inactive.
Screening O=c1[nH]c(C2CCCN(S(=O)(=O)c3ccccc3)C2)nc2c1nnn2Cc1ccccc1F (stereo unspecified) returned FXIa mix inh inactive, FXIIa mix inh inactive, HePTP inhibitor inactive, TNAP act mid DEA inactive, D1 mod 6.8, Calb biofilm kill inactive, D1 PAM confirm 12364, D1 ag no DA inactive and Isoprot counter 5108.
CCOC(=O)N1CCC(N2C(=O)c3ccc(C(=O)O)cc3C2=O)CC1 was read as FXIa mix inh inactive, FXIIa mix inh inactive, HePTP inhibitor inactive, TNAP act mid DEA inactive, D1 mod inactive and Calb biofilm kill inactive.
`COc1ccc(NS(=O)(=O)c2cccc(-c3nnc4n3CCCCC4)c2)cc1` gave FXIa mix inh inactive, FXIIa mix inh inactive, HePTP inhibitor inactive, TNAP act mid DEA inactive and Calb biofilm kill inactive.
For COc1ccc(CCNC(=O)C2CC(=O)N(c3ccc(Br)cc3)C2)cc1OC (stereo unspecified) the results were HePTP inhibitor inactive.
Screening CC(=O)c1cccc(-c2ccc(/C=C3\C(=O)N(c4cccc(C(=O)O)c4)N=C3C)o2)c1 returned HePTP inhibitor inactive.
Screening Cc1cc2c(cc(C(=O)OCC(=O)NCc3cccs3)n2C(C)C)o1 returned FXIa mix inh inactive, FXIIa mix inh inactive, HePTP inhibitor inactive, TNAP act mid DEA inactive, D1 mod 11, Calb biofilm kill inactive, D1 PAM confirm 7700, D1 ag no DA inactive and Isoprot counter 4620.
`COC(=O)c1c(N)c(C#N)c2n1CCCCC2` gave FXIa mix inh inactive, FXIIa mix inh inactive, HePTP inhibitor inactive, TNAP act mid DEA inactive, D1 mod 3.82, Calb biofilm kill inactive, D1 PAM confirm 7512 and Isoprot counter inactive.
`CCCCCn1c(N2CCC(Cc3ccccc3)CC2)nc2c1c(=O)[nH]c(=O)n2C` gave FXIa mix inh inactive, FXIIa mix inh inactive, HePTP inhibitor inactive, TNAP act mid DEA inactive, D1 mod inactive and Calb biofilm kill inactive.
For CC(C)c1ccc(/C=C2/C(=O)NN(c3ccc(F)cc3)C2=O)cc1 the results were HePTP inhibitor inactive.
